From PubChem BioAssay (NCATS)
Inconclusive results are not listed. Entries that show only a call come without a potency. Activity calls are given as the source filed them. Calls come from the whole dose curve; as a rule, active = well fitted inhibition curve with a large enough effect; inconclusive = small, poorly fitted or top-dose-only effect; inactive = flat fitted curve, though single readings scatter.

Legend:
Assay in all cases: qHTS profiling for inhibitors of Plasmodium falciparum proliferation (AID 504749); note: nearly all actives have a fitted effect of over 60% in size
Details in all cases: P. falciparum in erythrocytes, SYBR Green DNA, 72 h; series mostly up to 28.7 µM
AS120 = system: AS120
Method in brief: (§1)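 P. falciparum-infected erythrocytes (0.3% parasitemia, 2.5% hematocrit final) were exposed to compounds for 72 h at 37 C in 5% CO2, then lysed with SYBR Green buffer overnight at room temperature; parasite DNA fluorescence was normalized to artemisinin and DMSO controls.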

C2A = system: C2A
Method in brief: as §1

CP185 = system: CP185
Method in brief: as §1

CP191 = system: CP191
Method in brief: as §1

CP237 = system: CP237
Method in brief: as §1

CP238 = system: CP238
Method in brief: as §1

CP252 = system: CP252
Method in brief: as §1

CP256 = system: CP256
Method in brief: as §1

CP262 = system: CP262
Method in brief: as §1

CP265 = system: CP265
Method in brief: as §1

CP325 = system: CP325
Method in brief: as §1

CP329 = system: CP329
Method in brief: as §1

DFO2036 = system: DFO2036
Method in brief: as §1

DIV30 = system: DIV30
Method in brief: as §1

HB3 = system: HB3
Method in brief: as §1

P94_40 = system: P94_40
Method in brief: as §1

PAD = system: PAD
Method in brief: as §1

PC49 = system: PC49
Method in brief: as §1

SC27B = system: SC27B
Method in brief: as §1

TAB113 = system: TAB113
Method in brief: as §1
Potency is the fitted concentration of half-maximal effect.

Structure (SMILES) | Potency (AS120) | Potency (C2A) | Potency (CP185) | Potency (CP191) | Potency (CP237) | Potency (CP238) | Potency (CP252) | Potency (CP256) | Potency (CP262) | Potency (CP265) | Potency (CP325) | Potency (CP329) | Potency (DFO2036) | Potency (DIV30) | Potency (HB3) | Potency (P94_40) | Potency (PAD) | Potency (PC49) | Potency (SC27B) | Potency (TAB113)
CN1[C@@H]2CC(OC(=O)[C@@H](CO)c3ccccc3)C[C@@H]1[C@H]1O[C@H]12 (stereo partly drawn) | inactive | inactive | inactive | inactive | inactive | inactive | inactive | inactive | inactive | inactive | inactive | inactive | inactive | inactive | inactive | inactive | inactive | inactive | inactive | inactive
CCc1ccc2c(c1)N(C[C@H](C)CN(C)C)c1ccccc1S2 | – | – | inactive | – | – | inactive | inactive | – | inactive | inactive | inactive | inactive | inactive | – | inactive | – | inactive | – | inactive | –
C(=C/c1ccccc1)/CN1CCN(C(c2ccccc2)c2ccccc2)CC1 | inactive | inactive | inactive | inactive | 3550 nM (active) | inactive | inactive | inactive | inactive | inactive | inactive | inactive | inactive | inactive | inactive | inactive | inactive | inactive | inactive | inactive
CC(=O)N1CCN(c2ccc(OC[C@@H]3CO[C@@](Cn4ccnc4)(c4ccc(Cl)cc4Cl)O3)cc2)CC1 | inactive | inactive | inactive | inactive | inactive | inactive | inactive | inactive | inactive | inactive | inactive | inactive | inactive | inactive | inactive | inactive | inactive | inactive | inactive | inactive
C[N+]1(C)[C@@H]2CC(OC(=O)[C@@H](CO)c3ccccc3)C[C@@H]1[C@H]1O[C@H]12 (stereo partly drawn) | inactive | inactive | inactive | inactive | inactive | inactive | inactive | inactive | inactive | inactive | inactive | inactive | inactive | inactive | inactive | inactive | inactive | inactive | inactive | inactive
OC[C@H](S)CS | inactive | inactive | inactive | inactive | 2240 nM (active) | inactive | inactive | inactive | – | inactive | – | inactive | – | inactive | 2000 nM (active) | inactive | inactive | inactive | inactive | inactive
N[C@H](COP(=O)(O)O)C(=O)O | inactive | inactive | inactive | inactive | inactive | inactive | inactive | inactive | inactive | inactive | inactive | inactive | inactive | inactive | inactive | inactive | inactive | inactive | inactive | inactive
COc1cc2nc(N(C)CCCNC(=O)[C@@H]3CCCO3)nc(N)c2cc1OC | inactive | inactive | inactive | inactive | inactive | inactive | inactive | inactive | inactive | inactive | inactive | inactive | inactive | inactive | inactive | inactive | inactive | inactive | inactive | inactive
